In PubChem BioAssay (NCATS):
Results filed as inconclusive are left out. Calls of active or inactive are those of the source. Calls come from the whole dose curve; as a rule, active = well fitted cell-killing curve with a large enough effect; inconclusive = small, poorly fitted or top-dose-only effect, or effect the other way; inactive = no such curve, though single readings can be large or run the other way.

Experiment: Viability qHTS for spleen associated tyrosine kinase inhibitor (SYKi) drug resistant MV4-11 cells (AID 1963824); note: nearly all actives have a fitted effect of over 35% in size
Details: SYKi-resistant MV4-11 viability, CellTiter-Glo, 72 h; series mostly up to 45 µM; viability, % of control: at the top concentration
Method in brief: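 SYK-inhibitor-resistant MV4-11 AML cells were seeded at 500 per well onto compound and cultured 72 hours (37 °C, 5% CO2). CellTiter-Glo was then added, and after 10 min at room temperature, luminescence gave viability.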
Potency is the fitted concentration of half-maximal effect.

Which Potency does the source give for `COc1cc(N2CCN(C)CC2)ccc1Nc1ncc2c(n1)N(C)c1ccccc1C(=O)N2` here?
The Potency was 13.2 µM (active).

For `COC(=O)C1(C)c2[nH]c3ccccc3c2CCN1C(=O)CCl` (stereo unspecified), which Potency is on record?
Its Potency is 2.91 µM (active).

With `Cc1cc(F)ccc1[C@H]1C[C@@H](N2CCN3C(=O)CC[C@H]3C2)CCN1C(=O)N(C)[C@H](C)c1cc(C(F)(F)F)cc(C(F)(F)F)c1` as the compound, how does the Potency read?
Its Potency is 5.17 µM (active).

With `Cc1ncsc1-c1ccc([C@H](C)NC(=O)[C@@H]2C[C@@H](O)CN2C(=O)[C@@H](NC(=O)COCCCOCCNC(=O)C[C@@H]2N=C(c3ccc(Cl)cc3)c3c(sc(C)c3C)-n3c(C)nnc32)C(C)(C)C)cc1` as the compound, how does the Potency read?
Its Potency is 0.0023 µM (active).

With `Nc1ccc(S(=O)(=O)Nc2nccs2)cc1` as the compound, how does the Potency read?
Its Potency is “inactive”.

For `CCCCCCCCCCCCCCCCC(C(=O)O)C(O)(CC(=O)O)C(=O)O` (stereo unspecified), which “viability, % of control” value is on record?
Its value is 83.9% (inactive).

With `CC1OC2OC3C(OCC(O)C3O)OC(=O)C34CCC(C)(C)CC3C3=CCC5C6(C)CC(O)C(OC7OC(CO)C(O)C(O)C7OC7OCC(OC(=O)CC(C)(O)CC(=O)OC1C(OC1OCC(O)C(O)C1O)C2O)C(O)C7O)C(C)(CO)C6CCC5(C)C3(C)CC4O` (stereo unspecified) as the compound, how does the Potency read?
The Potency was 1.78 µM (active).

Which Potency does the source give for `CCCCNc1ccc(-c2ccc(CN3CCOCC3)cn2)c(NC2CCC(O)CC2)c1` (stereo unspecified) here?
Its Potency is 0.0502 µM (active).

With `CC(=O)O[C@@H]1[C@@H](O)[C@H](O[C@@H]2[C@@H](O)[C@@H](O)[C@H](O[C@H]3[C@H](O[C@H]4[C@H](O[C@H]5CC[C@@]6(C)C(CC[C@]7(C)C6CC=C6[C@@H]8CC(C)(C)CC[C@]8(C(=O)O)CC[C@]67C)[C@]5(C)CO)O[C@H](CO)[C@@H](O)[C@@H]4O)OC[C@@H](O)[C@@H]3O)O[C@H]2C)OC[C@H]1O` (stereo partly specified) as the compound, how does the Potency read?
The Potency was 3.9 µM (active).

With `C[C@]1(C(=O)Nc2ccc(F)nc2)CCCN1c1nc(Nc2cc(C3CC3)[nH]n2)c2cccn2n1` as the compound, how does the Potency read?
Its Potency is 1.64 µM (active).

For `CCN(CC)CCOCCOC(=O)C(CC)(CC)c1ccccc1`, which Potency is on record?
The Potency was 23.1 µM (active).

With `C/C=C/C=C/c1cc2c(C=O)c(O)c(CC=C(C)C)cc2o1` as the compound, how does the Potency read?
Its Potency is 18.4 µM (active).

For `CC(=O)Nc1nc(C)c(-c2nc(N3CCCC(O)C3)no2)s1` (stereo unspecified), which Potency is on record?
The Potency was 16.4 µM (active).

Which Potency does the source give for `CN1CCN(C2=Nc3ccccc3Nc3ccc(OS(=O)(=O)C(F)(F)F)cc32)CC1` here?
The Potency was 20.6 µM (active).

Which “viability, % of control” value does the source give for `C=C(C(=O)O)C1CCC2(C)CCC(O)C(=C)C2C1` (stereo unspecified) here?
The value was 98.9% (inactive).

Which Potency does the source give for `N#Cc1cnc2cnc(NCc3cccnc3)cc2c1Nc1ccc(F)c(Cl)c1` here?
The Potency was 3.66 µM (active).

Which Potency does the source give for `Cn1nc(C(C)(C)C)cc1C(=O)N[C@@H](Cc1cccc(Cl)c1)C(=O)NCC#N` here?
The Potency was 13 µM (active).

With `COc1ccc(C[C@H](N)C(=O)N[C@H]2[C@@H](O)[C@H](n3cnc4c(N(C)C)ncnc43)O[C@@H]2CO)cc1` as the compound, how does the Potency read?
The Potency was 0.184 µM (active).

Which Potency does the source give for `C=C1C(=O)OC2CC(C)C(CCC(C)O)=CCC12` (stereo unspecified) here?
The Potency was 7.31 µM (active).

Which Potency does the source give for `Cc1c(C(=O)Nc2ccc(Oc3ccnc4[nH]cc(-c5ccccc5)c34)c(F)c2)c(=O)n(-c2ccc(F)cc2)n1C` here?
Its Potency is 0.0206 µM (active).

Which Potency does the source give for `O=C1CCc2cc(S(=O)(=O)Nc3cccc(Cl)c3)ccc2N1` here?
Its Potency is 16.4 µM (active).

For `OCC(O)CCO/N=C1/C(c2c(O)[nH]c3ccccc23)=Nc2ccccc21` (stereo unspecified), which Potency is on record?
Its Potency is 0.0517 µM (active).

For `CC1(C)CC[C@]2(C(=O)O[C@@H]3O[C@H](CO)[C@@H](O)[C@H](O)[C@H]3O)CC[C@]3(C)C(=CCC4[C@@]5(C)C[C@@H](O)[C@H](O)[C@@](C)(CO)C5CC[C@]43C)C2[C@@H]1O` (stereo partly specified), which “viability, % of control” value is on record?
The value was 79.1% [at 17.3 µM] (inactive).

For `COC(=O)C1=CO[C@@H](O[C@@H]2O[C@H](CO)[C@@H](O)[C@H](O)[C@H]2O)[C@@H]2C(CO)=CC[C@]12O`, which “viability, % of control” value is on record?
The value was 97.3% [at 17.3 µM] (inactive).

For `COC(=O)CC(O)CC(O)/C=C/c1c(C)ccc2c1C(OC(C)=O)CC(C)C2` (stereo unspecified), which Potency is on record?
Its Potency is 1.8 µM (active).

With `CC1(C)NC2N(C1=O)c1ccccc1C2(O)CC(C(=O)O)n1cnc2ccccc2c1=O` (stereo unspecified) as the compound, how does the “viability, % of control” value read?
The value was 95.7% [at 17.3 µM] (inactive).

With `COc1cc(CN(CCN)C(=O)c2cccs2)ccc1OCc1ccccc1` as the compound, how does the Potency read?
The Potency was 16.4 µM (active).

Which “viability, % of control” value does the source give for `CC1COC2(OC3CC4C5CC(O[C@@H]6O[C@H](C)[C@@H](O[C@@H]7O[C@@H](C)[C@H](O)[C@@H](O)[C@H]7O)[C@H](O)[C@H]6O)C6CC(O)CCC6(C)C5CCC4(C)C3C2C)C(O)C1` (stereo partly specified) here?
The value was 106% [at 17.3 µM] (inactive).

Which Potency does the source give for `NC(N)=NC(=O)c1cnn(-c2cccc3ncccc23)c1C1CC1` here?
Its Potency is 3.26 µM (active).

Which “viability, % of control” value does the source give for `C=C[C@@H]1[C@H](O[C@@H]2O[C@H](CO)[C@@H](O)[C@H](O)[C@H]2O)OC=C(C(=O)O)[C@H]1CCOC(=O)/C=C/c1ccc(O)c(O)c1` here?
Its value is 67.3% [at 17.3 µM] (inactive).

With `C=C(C)[C@H]1CC[C@]2(C(=O)O)CC[C@]3(C)C(CCC4[C@@]5(C)CCC(=O)C(C)(C)C5CC[C@]43C)C12` (stereo partly specified) as the compound, how does the Potency read?
The Potency was 1.42 µM (active).
